Reference: PubChem BioAssay AID591 (National Center for Advancing Translational Sciences (NCATS), 2007)
About 60 (0.1%) of roughly 59,000 compounds were called active. The rule behind the calls is not given here. The list comes from a sample in which actives are over-represented; it also holds similar structures and randomly drawn compounds.

Experiment: qHTS Assay for Spectroscopic Profiling in A488 Spectral Region
Settings: compound autofluorescence; max dye equivalency: Compound Type: qHTS ECL - SigmaAldrich, hits give high values unless noted; outcome: dye equivalency, Compound Type: qHTS ECL - MLSMR unless noted
How it was run: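 Autofluorescence read at ex 480/em 540 nm after 15 min RT in 100 mM Tris pH 8.0; compound signal normalized to A488 standard series on each plate, reported as dye-equivalent concentration at each test concentration.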

Max dye equivalency, active:
CC(C)NC(=O)N1CC[C@@]2(CCCN(C(=O)c3cccc(F)c3)C2)C1 33 nM [Compound Type: qHTS ECL - Pharmacopeia, hits give high values], Nc1ccc2c3c(cccc13)C(=O)NC2=O 95 nM

outcome, inactive:
CN(C)c1ccc(-c2nc(NCCN3CCOCC3)c3ccccc3n2)cc1 inactive [dye equivalency, Compound Type: qHTS ECL - Pharmacopeia], COc1ccc(-c2nc3cnc(Oc4ccccc4)nc3n(Cc3cccs3)c2=O)cc1 inactive [dye equivalency, Compound Type: qHTS ECL - Pharmacopeia], Cc1ccc(S(=O)(=O)N2CCN(Cc3cccc(C)c3O)CC2)cc1, CN(C)c1cc2c(Nc3ccc4c(cnn4Cc4ccccc4)c3)ncnc2cn1 inactive [dye equivalency, Compound Type: qHTS ECL - SigmaAldrich], CC(C)NC(=O)N1CC[C@@]2(CCCN(C(=O)c3ccco3)C2)C1 inactive [dye equivalency, Compound Type: qHTS ECL - Pharmacopeia], O=C(O)C1CCCN1S(=O)(=O)c1ccc2c(c1)CCC2 (centres undefined), Cc1ccc(S(=O)(=O)Nc2ccccc2CNc2c(C)n(C)n(-c3ccccc3)c2=O)cc1, COc1ccc(OC)c2c(N)c(C#N)c(C(F)(F)C(F)(F)F)nc12, CN1CCN(S(=O)(=O)c2ccc3[nH]cc(C(=O)O)c(=O)c3c2)CC1 inactive [dye equivalency, Compound Type: qHTS ECL - DPISMR], CCOC(=O)c1c(N)c(C#N)nn1-c1ccccc1C(=O)OC inactive [dye equivalency, Compound Type: qHTS ECL - DPISMR], O=C1c2ccncc2C(=O)N1C1CCCCC1, CCCc1nc2ccccc2c(=O)n1/N=C/c1ccc(O)c(O)c1 inactive [dye equivalency, Compound Type: qHTS ECL - DPISMR], Clc1ccc(Cn2ncc3c(NCc4cccnc4)ncnc32)cc1 inactive [dye equivalency, Compound Type: qHTS ECL - DPISMR], COc1ccc(-c2nc3cnc(OC)nc3n(Cc3ccc(F)cc3)c2=O)cc1 inactive [dye equivalency, Compound Type: qHTS ECL - Pharmacopeia], CC1(C)CC(=O)C2=C(C1)NCN(CCCN1CCOCC1)C2 inactive [dye equivalency, Compound Type: qHTS ECL - DPISMR], Cc1cc(C)n2nc(C(=O)Oc3ccc4c(c3)OCO4)nc2n1, COC(=O)Cc1nc2ccccc2[nH]1 inactive [dye equivalency, Compound Type: qHTS ECL - DPISMR]
